Measurements: PubChem BioAssay AID588726 (The Scripps Research Institute Molecular Screening Center, 2011)
The campaign covered roughly 360,000 compounds. About 8,200 (2.3%) were called active. Cut-off read from the data, not from the text of the source: active = inhibition above about 27%; inactive = the rest. For the sample, actives were picked, then their nearest neighbours and some compounds at random.

What follows are compounds tested against Fructose-bisphosphate aldolase (Mycobacterium tuberculosis (strain ATCC 25618 / H37Rv)) (UniProt P9WQA3) (assay: Mtb FBA enzyme inhibitors, primary screen, biochemical, fluorescence, strain H37Rv (AID 588726;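 note: 0% = vehicle and 100% = reference inhibitor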)). Details: purified M. tuberculosis FBA, fluorescence read-out, at 1 µM, hits give high values.
Sequence of Fructose-bisphosphate aldolase (Mycobacterium tuberculosis (strain ATCC 25618 / H37Rv)) (P9WQA3 whole entry, looked up): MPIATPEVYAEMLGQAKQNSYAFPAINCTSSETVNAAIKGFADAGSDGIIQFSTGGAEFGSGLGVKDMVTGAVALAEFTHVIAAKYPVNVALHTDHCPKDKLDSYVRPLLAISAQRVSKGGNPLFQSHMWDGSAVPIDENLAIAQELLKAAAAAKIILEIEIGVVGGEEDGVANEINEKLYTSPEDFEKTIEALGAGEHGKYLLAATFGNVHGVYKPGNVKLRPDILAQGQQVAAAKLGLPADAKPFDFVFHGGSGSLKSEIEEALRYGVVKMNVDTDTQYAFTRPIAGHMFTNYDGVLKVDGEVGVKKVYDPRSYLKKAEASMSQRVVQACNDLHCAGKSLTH

Structure (SMILES)	inhibition
COc1cccc(NC(=O)C2(C)CCN2Cc2ccccc2Cl)c1 (stereo unspecified)	3.88% (inactive)
CN(C)CCCn1c(N)c(C#N)c2nc(C#N)c(C#N)nc21	61.1% (active)
COc1cccc(N(C(=O)c2ccn[nH]2)C2(C(=O)Nc3c(C)cccc3C)CCCCC2)c1	-2.93% (inactive)
CNc1nccc(-c2ccc(Cl)cc2)c1C#N	30.5% (active)
CCOC(=O)N1CCC(NC(=O)CCc2cn(C)c3ccccc23)CC1	8.05% (inactive)
Cc1cc(NC(=O)CCN2CCN(Cc3ccccc3)CC2)ccc1Br	0.67% (inactive)
CC1=CC=CN2C1=NC(=O)CC2(C)C(=O)N(CC(=O)NC1CCCC1)c1ccccc1C (stereo unspecified)	164% (active)
O=C(CCN1C(=O)[C@@H]2Cc3ccccc3CN2C1=O)NCCc1ccccc1	-6.76% (inactive)
Cc1ccccc1C(=O)N1CCC(C(=O)Nc2ccc(S(=O)(=O)N(C)C(C)C)cc2)CC1	1.27% (inactive)
O=C(NCc1ccccc1)c1onc(CSc2ccncc2)c1C(=O)NCc1ccccc1	0.92% (inactive)
Cc1cc(=O)n2nc(N3CCCC3C(=O)NCCCN3CC(C)CC(C)C3)sc2n1 (stereo unspecified)	3.34% (inactive)
CCOc1ccc2nc(Nc3nc4ccc(NC(C)=O)cc4s3)sc2c1	44.8% (active)
CC(=O)N(C)c1ccc(NC(=O)Nc2cccc3ccccc23)cc1	6.26% (inactive)
Cc1cc(=O)oc2c3c(cc(OCC(=O)NCC(O)c4ccccc4)c12)OC(C)(C)CC3 (stereo unspecified)	49.2% (active)
C=CC[C@@H](CC(=O)N[C@@H](CO)Cc1ccccc1)C(=O)N[C@H](COC(=O)[C@H](CC=C)CC(=O)OC(C)(C)C)Cc1ccccc1	3.8% (inactive)
COCCCNC(=S)NCCNc1nc2cc(C)c(C)cc2cc1C#N	27.3% (active)
CC(C)COP(=O)(c1ccc(N(C)C)cc1)C(Nc1ccccc1)c1cccnc1 (stereo unspecified)	6.04% (inactive)
CCc1ccccc1N1C(=O)C2C3CC(=O)C(c4ccccc43)C2C1=O (stereo unspecified)	1.36% (inactive)
CCN(CC(=O)Nc1c(F)cccc1F)C(=O)c1cnc(C)cn1	2.56% (inactive)
CS(=O)(=O)N(CC(=O)N1CCOCC1)c1ccc2c3c(cccc13)CC2	9.05% (inactive)
O=C(COC(=O)c1ccc(Cl)nc1)NCc1ccc2c(c1)OCO2	-2.36% (inactive)
CC(=O)N1CCN(S(=O)(=O)c2ccc(C)c([N+](=O)[O-])c2)C1C(C)C (stereo unspecified)	-1.36% (inactive)
CCNC(=S)Nc1ccc2c(c1)c(=O)n(C)n2Cc1ccc(Cl)cc1	59.7% (active)

Structure (SMILES)	inhibition
O=c1cc(CN2CCCCCCC2)c2c(ccc3ccccc32)o1	17% (inactive)
CC(C)CCNC(=O)CC1C(=O)N(Cc2ccccc2)C(C)c2nc3ccccc3n21 (stereo unspecified)	-2.2% (inactive)
Cc1nc(SCC(=O)N2CCc3ccccc3C2)c2c(C)c(C)sc2n1	0.74% (inactive)
COCCNc1cc(-c2ccccc2)nc2cc(-c3cccc(F)c3)nn12	50.2% (active)
O=C1NC(c2cccc(Cl)c2)Nc2ccccc21 (stereo unspecified)	30.3% (active)
Cc1nc2ccc(S(=O)(=O)NCC(=O)O)cc2s1	0.49% (inactive)
CCn1ncc(C2=NOC(C(=O)N3CCN(c4ccccc4)CC3)C2)c1C (stereo unspecified)	0.67% (inactive)
Cc1cc(Cl)ccc1OCCCC(=O)NCc1ccccn1	1.44% (inactive)
O=C(COc1ccc2c3c(c(=O)oc2c1)CCCC3)NCC(O)c1ccccc1 (stereo unspecified)	15.8% (inactive)
COc1ccc(CNC(=O)COC(=O)/C=C/c2ccc(S(=O)(=O)N3CCOCC3)cc2)cc1	-5.75% (inactive)
CCOc1ccc(-c2noc(CCC(=O)NC3CCCC3)n2)cc1OC	1.23% (inactive)
Cc1ccccc1NC(=O)COc1cccc2c1CCNC2=O	0.77% (inactive)
Cc1ccc(NS(=O)(=O)c2cccs2)cc1S(=O)(=O)N1CCCCCC1	-1.86% (inactive)
Cc1ccc(S(=O)(=O)c2cc3c(=O)n4cccc(C)c4nc3n(CCc3ccccc3)c2=N)cc1C	-2.09% (inactive)
O=C(N=C1SC2CS(=O)(=O)CC2N1c1cc(Cl)ccc1Cl)C1CC1 (stereo unspecified)	0.93% (inactive)
Cc1coc(C)c1C(=O)CC1(O)C(=O)N(C)c2ccc(Cl)cc21 (stereo unspecified)	-1.99% (inactive)
O=C(CNC(=O)c1ccccc1Br)NCCSc1ccc(Br)cc1	2.75% (inactive)
Cc1cccc(NC(=O)c2ccc(S(=O)(=O)N(C)CC3CCCO3)cc2)c1C (stereo unspecified)	-3.44% (inactive)
COC(=O)[C@H]1C[C@H](OC(=O)NCc2ccccc2)[C@@]2(O)CN(S(=O)(=O)c3ccc(C)cc3)CC2[C@H]1C(=O)OC (stereo partly specified)	0.56% (inactive)
O=C(c1cc(-c2ccc(Cl)s2)nc2ccccc12)N1CCOCC1	93.6% (active)
Cc1cc(C)cc(Oc2nc3c(C)cccn3c(=O)c2/C=C(\C#N)C(=O)NC2CCS(=O)(=O)C2)c1 (stereo unspecified)	16.1% (inactive)
CN(CCOc1ccccc1)C(=O)c1cc(COc2c(F)cccc2F)on1	-3.64% (inactive)
Cn1ncc2c(N3CCCCC3)nc(NCCCO)nc21	-2.65% (inactive)

Structure (SMILES)	inhibition
CCC(C)(C)n1nnnc1CN1CCN(c2nc3ccc(C)cc3cc2C#N)CC1	3.89% (inactive)
CCNc1nc(Oc2ccc(C(=O)OC)cc2)nc(N2CCOCC2)n1	0.39% (inactive)
COc1nc(N=C(N)N)nc2c(C)cccc12	32.9% (active)
Cc1ccc(-c2nn(-c3ccccc3)cc2/C=C/C(=O)Nc2cccc(S(N)(=O)=O)c2)cc1	2.47% (inactive)
CCCCn1c(O)c(N=NC(=O)Cn2c(C(F)(F)F)nc3ccccc32)c2ccccc21	3.68% (inactive)
CCc1nc2c(OCCOc3ccccc3)cccn2c1N(C)C(=O)c1ccc(OC)cc1	1.06% (inactive)
COc1cccc(C(=O)OCc2cc(=O)oc3c(C)c(C)ccc23)c1OC	2.59% (inactive)
Cc1nc2ccccc2c(C(=O)O)c1-c1ccccn1	-2.32% (inactive)
Cc1ccc(S(=O)(=O)c2c(N)n(C)c3nc4ccccc4nc23)cc1	195% (active)
Cc1ccc(-c2nnc(-n3nnc4ccccc43)c3ccccc23)cc1	-0.52% (inactive)
COc1ccc(NC(=S)NCC2CCN(c3ccc(OC)cc3)C2)cc1 (stereo unspecified)	-3.11% (inactive)
CC(C)N(C(=O)Cn1cc(S(=O)(=O)CC(=O)N2CCOCC2)c2ccccc21)C(C)C	-1.92% (inactive)
CCC(C)(C)NC(=O)C(c1ccccn1)N(C(=O)c1csnn1)c1ccccc1 (stereo unspecified)	-0.46% (inactive)
COc1cc2c(cc1OC)C(Nc1ccc(S(N)(=O)=O)cc1)=NC(C)(C)C2	0.94% (inactive)
Nc1c(-c2ccc(F)cc2)cnc2ncnn12	1.26% (inactive)
CCCc1cc(C(=O)N2CCCC(CO)(CCCc3ccccc3)C2)n(C)n1 (stereo unspecified)	-1.51% (inactive)
CCSc1nnc(-c2cc3c(s2)-c2ccccc2CC3)o1	61.2% (active)
Fc1cnc(N2CCOCC2)nc1NCc1ccccc1	15.4% (inactive)
O=C(NCCCN1CCOCC1)c1ccccc1NS(=O)(=O)c1ccc(F)cc1	2.85% (inactive)
CCCc1cc(=O)oc2c(C)c(OCC(=O)Nc3ccccn3)ccc12	14.2% (inactive)
CCC1CCCCN1CCNC(=O)c1[nH]c(C)c(C(C)=O)c1C (stereo unspecified)	-2.24% (inactive)
O=C(Cn1nnc(-c2ccc3c(c2)OCO3)n1)NCc1ccco1	1.83% (inactive)
COC(=O)c1cc(-c2cccs2)nc2ccccc12	31.1% (active)

Structure (SMILES)	inhibition
Cc1cccc(NC(=O)c2ccc3c(=O)n(CC4CCCO4)c(=S)[nH]c3c2)c1 (stereo unspecified)	-2.72% (inactive)
CCC(C)N(C(=O)CSc1ncnc2c1cnn2-c1ccccc1)C1CCS(=O)(=O)C1 (stereo unspecified)	-2.78% (inactive)
CSCCC(NS(=O)(=O)c1ccc(C)cc1)C(=O)N1CCCC1 (stereo unspecified)	-1.91% (inactive)
CCC(C)(C)NC(=O)CN(C(=O)CCC(=O)Nc1cc(C)ccn1)c1ccc2c(c1)OCCO2	-0.12% (inactive)
CC(C)CN(C(=O)c1ccc2c(c1)OCO2)C1CCS(=O)(=O)C1 (stereo unspecified)	-0.95% (inactive)
O=C(CN1CCN(S(=O)(=O)/C=C/c2ccccc2)CC1)NC(=O)NCc1ccco1	-1.09% (inactive)
COC(=O)CN1C(=O)[C@H]2[C@@H](/C=C/c3ccccc3)N3C(=O)CN(CC4CC4)C(=O)[C@@]3(Cc3ccccc3)[C@H]2C1=O	5.08% (inactive)
O=C(CSc1nnc(-c2ccccc2O)o1)NC1CCCCC1	0.67% (inactive)
CCCCn1c(=S)[nH]c2ncccc2c1=O	0.66% (inactive)
Cc1ccc(-n2nc3c(c2NC(=O)c2ccc4c(c2)OCO4)CSC3)c(C)c1	0.86% (inactive)
Cc1ccc(-c2nc(COC(=O)c3c(C)noc3C)cs2)cc1	1.63% (inactive)
CC(=O)Nc1cccc(-c2ccnc3c2CC(C)(C(=O)NCc2ccco2)O3)c1 (stereo unspecified)	-0.36% (inactive)
COc1cc(N)c(Cl)cc1C(=O)OCC(=O)c1ccc2c(c1)NC(=O)CO2	-2.6% (inactive)
COc1ccc(C(=O)NCCSc2ccccc2C)cc1	0.09% (inactive)
CC(=O)Oc1ccc2c(C)c(CC(C)O)c(=O)oc2c1 (stereo unspecified)	797% [above what the read-out allows, likely interference] (active)
Cc1ccc(C)c(C(O)c2ncc(-c3cccc4ccccc34)[nH]2)c1 (stereo unspecified)	23.2% (inactive)
COc1ccc(OC)c(S(=O)(=O)Nc2ccccc2F)c1	-2.78% (inactive)
COc1cc(N2C(=O)CC3(CCCC3)CC2=O)cc(OC)c1OC	0.26% (inactive)
COc1ccc(C2(O)C(=O)Nc3ccccc32)cc1 (stereo unspecified)	1.93% (inactive)
CCc1nc2ccc(C(=O)N3CCN(c4cccc(Cl)c4)CC3)cc2nc1CC	-5.44% (inactive)
Cc1nc2c(-c3ccccc3)c(C)[nH]n2c(=O)c1Cl	47.5% (active)
CCOC(=O)C(CC)/C(C)=N\NC(=O)c1cccc(C)c1 (stereo unspecified)	2.1% (inactive)
